aSyn UTR act – Activators via SNCA 5'UTR binding, MLPCN; activity score, % (tested at 7.5 µM), hits read low; alpha-synuclein 5'UTR reporter, activators screen; actives 7.1% (n = 300,000); in the data active = activity score below about -60%
Hits are given with their value; - = inactive. Only a sample is shown.

SMILES	aSyn UTR act
O=C(CCc1ccccc1)Nc1nc2c(F)cc(F)cc2s1	-99.0
O=C(NNC(=S)Nc1ccc(Cl)c(Cl)c1)c1ccccn1	-
CCOc1ccc(-c2nnc(-c3cccs3)o2)cc1OCC	-86.0
CCCNC(=O)c1oc2ccc3c(c2c1C)C=CC(C)(C)O3	-90.2
CCOc1ccc2nc(N3CCCC(C(=O)NC4CCCC4)C3)sc2c1 (stereo unspecified)	-70.3
Cc1ccc(/C=N/Nc2nc3ccccc3[nH]2)s1	-312
C=CCc1cccc(/C=C/c2cc(=O)c3ccccc3[nH]2)c1O	-71
O=C(Nc1nc(-c2nc3ccccc3s2)cs1)c1ccco1	-161
O=C(NCc1ccco1)Nc1ccc(Br)cc1Cl	-170
Cc1cc(/C=C2\SC(=S)N(Cc3ccco3)C2=O)c(C)n1-c1cccnc1	-180.7
COc1cc(NC(=O)c2cccs2)ccc1NC(=O)c1ccco1	-149
O=C(COc1ccccc1)Nc1nccs1	-99.9
O=C(NC1CC1)c1ccc2c(Cl)c3c(nc2c1)CCCC3	-87
COc1cc2c(cc1NC(=O)COC(=O)[C@@H](NC(=O)c1ccccc1F)C(C)C)oc1ccccc12	-85.0
CCOC(=O)Cn1c(=NC(=O)c2ccc([N+](=O)[O-])s2)sc2ccccc21	-180
CN(C)CCCN(C(=O)CCc1ccccc1)c1nc2ccc(F)cc2s1	-70
CCCCS/C(N)=N/N=C/c1cc(C)ccc1O	-76
CCOC(=O)c1sc(NC(=O)Nc2cccc(Cl)c2)cc1C	-110
COc1ccc(CNC(=O)c2ccc(C(C)(C)C)cc2)cc1	-126
CCOC(=O)c1cccc(N/C=C/C(=O)c2ccc(OC)c(OC)c2)c1	-130
Cc1cccc2c1-c1sc(C(=O)N3CCCCC3)cc1CO2	-100
Cc1ccc(NC(=O)COc2ccccc2C=O)cc1Cl	-121
CC1=CCC(COC(=O)Nc2ccccc2)CC1 (stereo unspecified)	-139
c1ccc(-c2cc(N3CCCCC3)ncn2)cc1	-135
CCCc1ccc2oc(C(=O)N(C)Cc3ccn[nH]3)c(C)c2c1	-85
SMILES	aSyn UTR act
Cc1ccc(-c2cn(-c3ccccc3)c(SCC(=O)NC3CCS(=O)(=O)C3)n2)cc1C (stereo unspecified)	-143
CCC(=O)Nc1ccc(-c2ccc(N3CCN(C)CC3)nn2)cc1	-73
Cc1ccc2c(C)c(C(=O)N(C)C(C)c3ccon3)oc2c1C (stereo unspecified)	-149.2
Cc1c(C(=O)O)cccc1-c1ccc(C=O)o1	-80
Cc1csc(-c2coc3cc(O)cc(C)c3c2=O)n1	-207
O=C(c1cc(COc2ccc(F)cc2Cl)on1)N1CC2C[C@@H]3CC1C[C@H](C2)C3	-190.4
COCC(C)Nc1ncnc2c1cnn2-c1ccc(Cl)cc1 (stereo unspecified)	-132
c1ccc(-c2nnnc3ccccc23)cc1	-165
Cc1cc(/C=C2\SC(N)=NC2=O)c(C)n1-c1ccc(F)cc1	-62.3
O=C(Nc1ccc2c(c1)OCO2)Nc1ccc(Br)cn1	-157
N#Cc1c(N2CCCC(O)C2)nc(N)c2c(N)nc3c(c12)CC(=O)N3C12CC3CC(CC(C3)C1)C2 (stereo unspecified)	-232
Cn1ccsc1=NC(=O)c1cccc(OC(F)F)c1	-128
O=C(Nc1ccccn1)c1cc2cc([N+](=O)[O-])ccc2s1	-158
COc1ccc(N=Cc2c(O)c3ccccc3n2C(C)=O)cc1	-131.5
CCc1cc2c(=O)c(-c3nc4ccccc4[nH]3)coc2cc1OC(=O)N1CCOCC1	-75
Cn1c(CN2CCCCC2)nc2cc(NC(=O)c3ccc(Cl)cc3)ccc21	-66
O=C(/C=C/Nc1cccc(F)c1)c1ccco1	-264
CCC1CCCCN1S(=O)(=O)c1ccc2c(c1)CCN2C(C)=O (stereo unspecified)	-
CC(C)(C)c1ccc(Cn2c(=N)n(CC(O)c3ccco3)c3ccccc32)cc1 (stereo unspecified)	-
Cc1occc1C(=O)N/N=C/c1c[nH]c2ccccc12	-135
Nc1ccc(C(=O)OCC(=O)N2CCOCC2)cc1[N+](=O)[O-]	-71
CN1CCN(c2ccc(-c3cccc(NC(=O)COc4ccccc4)c3)nn2)CC1	-70
COc1ccc(/C(C)=N/NC(=O)c2cccc(S(=O)(=O)N3CCCC3)c2)c(O)c1	-
COc1ccc(-c2ccc(C(=O)C3CC3)cc2)cc1	-107.3
CCN1CCC2(CC1)Oc1c(OC)cccc1C1CC(c3cccnc3)=NN12 (stereo unspecified)	-128
SMILES	aSyn UTR act
Cc1c(C(=O)Nc2cc(F)cc(F)c2)cnn1-c1ccccc1	-187.4
COc1ccccc1C(=O)Nc1cc2cc(Cl)ccc2oc1=O	-123
O=C(c1cnn(-c2ccccc2)c1)c1cc(F)ccc1O	-163
COc1ccc(NS(=O)(=O)c2cccc(C(=O)N/N=C/c3cn(-c4ccccc4)nc3-c3ccc(OC)cc3)c2)cc1	-85
COc1cc(SC)ccc1C(=O)Nc1ccc2c(c1)CCC2	-119
Cc1cc(NC(=O)CSc2nc3c(cc2C#N)CCCC3)no1	-73.6
CC(C)(C)C1CCC(=O)N(CCSc2ccccc2)CC1 (stereo unspecified)	-145
CCCN1C(=O)S/C(=C\c2ccc(N3CCOCC3)o2)C1=O	-94
Cn1c(=O)c(C(=O)Nc2ccccc2S(N)(=O)=O)c(O)c2ccccc21	-63.6
COc1cccc(-c2ccc(-c3noc(-c4cccs4)n3)c(OC)n2)c1	-84.9
Cn1c(NC(=O)/C=C/c2ccccc2)cc(=O)n(C)c1=O	-253
O=C(O)c1ccc(-c2nc(-c3ccc(Cl)c(Cl)c3)cs2)cc1	-100
CCN(CC)S(=O)(=O)c1ccc2oc(Nc3ccccc3)nc2c1	-128.8
COc1ccc(C(=O)Nn2cnc3ccccc3c2=O)c(OC)c1	-88.0
O=C(Cn1cnc2ccccc2c1=O)Nc1ccc2c(c1)OCCO2	-110
O=C(Nc1ccc(Cl)cn1)c1cc2c(s1)-c1ccccc1OC2	-111
COc1ccc(NC(=O)c2cc(C)nn2-c2ccccc2)cc1	-73
Cc1nc2ccc(NC(=O)c3cc(Cl)ccn3)cc2s1	-74
Cc1ccc2cc(CCNC(=O)c3ccco3)c(=O)[nH]c2c1	-142.9
COc1cc(NC(=O)COc2ccccc2Cl)ccc1NC(=O)c1cccs1	-113
CC(C)CCNC(=S)Nc1ccc([N+](=O)[O-])cc1	-63.1
O=C(Nc1ccccc1)c1ccc(NCC2CCCO2)c([N+](=O)[O-])c1 (stereo unspecified)	-125
O=C(N/N=C/c1ccc(-n2ccnc2)cc1)c1cccs1	-77.9
CC(C)c1ccc(C2CC(c3ccc(Br)cc3)=NN2C(N)=S)cc1 (stereo unspecified)	-97.4
O=C(NCc1ccccn1)Nc1ccc(Cl)cc1Cl	-97.0
SMILES	aSyn UTR act
CCOCCCNC(=O)c1ccc2c(c1)N=C(CC)c1cc(Br)ccc1S2	-
COc1cc(SC)ccc1C(=O)Nc1ccccc1C#N	-192
CN(C)/C=C/C(=O)c1cnc(-c2ccccc2Cl)s1	-127
COC(=O)c1cccc(CSc2nnc(C)s2)c1	-82
OC1CCCN(CC(O)COc2ccc(-c3ccccc3)cc2)C1 (stereo unspecified)	-74
c1csc(-c2cnc3ccccc3n2)c1	-108
O=C(Nc1cccc(O)c1)c1cccc(S(=O)(=O)N2CCCCCC2)c1	-85
Cc1c(C(=O)NCc2ccoc2)oc2ccc3c(c12)C(=O)CC(C)(C)O3	-464
O=C(NCCc1ccccc1)C1CCN(C(=O)Nc2ccccc2)CC1	-66.1
Cc1sc2ncnc(NCC(O)c3ccccc3)c2c1C (stereo unspecified)	-103.9
O=C(c1cc(-c2ccccc2)on1)N1CCCc2ccccc21	-100
O=C(COc1ccc([N+](=O)[O-])cc1)Nc1nc(-c2ccccn2)cs1	-
CCOc1ccc2oc(C(=O)Nc3cc(C)ccn3)c(C)c2c1	-67.5
COc1ccccc1C(=O)Nc1ccc2oc(-c3ccc(F)cc3)nc2c1	-201.4
CCCCn1cnc2c(cnn2-c2ccc(F)cc2)c1=O	-123
O=C(Nc1ccc(CN2CCCCC2)cc1)c1sc2ccccc2c1Cl	-159
CC(=O)c1cccc(NC(=S)Nc2cccc3ccccc23)c1	-80
CC1CC(C)(C)Nc2ccc(OC(=O)c3ccco3)cc21 (stereo unspecified)	-
COc1cc(/C=C(\C#N)c2nc3ccccc3[nH]2)cc(OC)c1O	-99
O=C(OCc1ccccc1)c1ccc2c(c1)-c1ccccc1C2=O	-194
O=C(N/N=C/c1cn(-c2ccccc2)nc1-c1cccs1)c1ccc(Cl)cc1	-66

High-throughput results from PubChem.
